Test results published in PubChem BioAssay AID1159580 (chemical genetic matrix, 2015).
The campaign covered roughly 5,500 compounds. About 2,000 (36%) were called active. Another 18% or so got no clear call; they are omitted. Cut-off read from the data, not from the text of the source: active = normalized growth mostly below about 0.91 (no sharp cut-off); inconclusive = no clear call, values can overlap the other calls; inactive = mostly above about 0.92. Some of the results follow.

Assay: chemical genetic growth profiling, strain panel (AID 1159580);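 note: tested at 20 µM; growth read once vehicle control cultures reached saturation at 30 °C; 1 = growth at the plate median or of vehicle wells; lower values mean less growth of the strain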
Conditions: growth OD
[1] = S. cerevisiae deletion strains, locus YAL013W, strain DEP1, active compounds read low
[2] = S. cerevisiae deletion strains, locus YBR229C, strain ROT2, active compounds read low
[3] = S. cerevisiae deletion strains, locus YCL061C, strain MRC1, active compounds read low
[4] = S. cerevisiae deletion strains, locus YDL101C, strain DUN1, active compounds read low
[5] = S. cerevisiae deletion strains, locus YDL134C, strain PPH21, active compounds read low
[6] = S. cerevisiae deletion strains, locus YDR150W, strain NUM1, active compounds read low
[7] = S. cerevisiae deletion strains, locus YEL061C, strain CIN8, active compounds read low
[8] = S. cerevisiae deletion strains, locus YGR078C, strain PAC10, active compounds read low
[9] = S. cerevisiae deletion strains, locus YGR229C, strain SMI1, active compounds read low
[10] = S. cerevisiae deletion strains, locus YHR030C, strain SLT2, active compounds read low
[11] = S. cerevisiae deletion strains, locus YHR087W, strain rtc3, active compounds read low
[12] = S. cerevisiae deletion strains, locus YJL187C, strain SWE1, active compounds read low
[13] = S. cerevisiae deletion strains, locus YJR043C, strain POL32, active compounds read low
[14] = S. cerevisiae deletion strains, locus YJR075W, strain HOC1, active compounds read low
[15] = S. cerevisiae deletion strains, locus YKL190W, strain CNB1, active compounds read low
[16] = S. cerevisiae deletion strains, locus YLR039C, strain RIC1, active compounds read low
[17] = S. cerevisiae deletion strains, locus YLR058C, strain SHM2 (second series), active compounds read low
[18] = S. cerevisiae deletion strains, locus YLR085C, strain ARP6, active compounds read low
[19] = S. cerevisiae deletion strains, locus YLR262C, strain YPT6, active compounds read low
[20] = S. cerevisiae deletion strains, locus YML094W, strain GIM5, active compounds read low
[21] = S. cerevisiae deletion strains, locus YMR219W, strain ESC1, active compounds read low
[22] = S. cerevisiae deletion strains, locus YMR263W, strain SAP30, active compounds read low
[23] = S. cerevisiae deletion strains, locus YMR307W, strain GAS1, active compounds read low
[24] = S. cerevisiae deletion strains, locus YNL153C, strain GIM3, active compounds read low
[25] = S. cerevisiae deletion strains, locus YNL298W, strain CLA4 (second series), active compounds read low
[26] = S. cerevisiae deletion strains, locus YNL322C, strain KRE1, active compounds read low
[27] = S. cerevisiae deletion strains, locus YNR030W, strain Alg12, active compounds read low
[28] = S. cerevisiae deletion strains, locus YPL055C, strain LGE1, active compounds read low
[29] = S. cerevisiae deletion strains, locus YPL241C, strain CIN2, active compounds read low
[30] = S. cerevisiae deletion strains, locus YPR135W, strain CTF4, active compounds read low
[31] = S. cerevisiae deletion strains, locus YOL006C, strain TOP1, active compounds read low

Measured: normalized growth

O=C(CSc1nnc(-c2ccco2)n1-c1ccc2c(c1)OCCO2)c1cccc(F)c1
inactive: [1] 0.983 | [2] 1 | [3] 0.997 | [4] 0.987 | [5] 1 | [6] 1.01 | [7] 0.984 | [8] 0.988 | [9] 1 | [10] 0.961 | [11] 1 | [12] 1.01 | [13] 0.997 | [14] 1.01 | [15] 1 | [16] 0.916 | [17] 1.01 | [18] 0.978 | [19] 0.954 | [20] 0.983 | [21] 0.988 | [22] 0.909 | [23] 0.77 | [24] 0.988 | [25] 0.977 | [26] 0.989 | [27] 0.988 | [28] 0.968 | [29] 0.994 | [30] 0.854

S=c1[nH]nc(-c2ccco2)n1-c1ccc2c(c1)OCCO2
inactive: [1] 0.998 | [2] 0.985 | [3] 0.994 | [4] 0.989 | [5] 0.991 | [6] 1.02 | [7] 1.02 | [8] 0.979 | [10] 1.05 | [11] 0.983 | [13] 0.987 | [14] 0.985 | [15] 0.989 | [16] 0.972 | [17] 0.98 | [18] 0.994 | [19] 0.991 | [20] 1 | [21] 0.991 | [22] 1.02 | [23] 1.05 | [24] 0.993 | [25] 1.01 | [26] 0.988 | [27] 1.01 | [31] 0.978 | [28] 0.971 | [29] 1 | [30] 1.06 | S. cerevisiae strains, strain wild type, active compounds read low 0.979

COc1ccc(-n2c(SCc3ccc(Br)cc3)nnc2-c2ccco2)cc1
active: [19] 0.803
inactive: [1] 0.972 | [2] 1 | [4] 1 | [6] 0.962 | [7] 1.01 | [8] 0.987 | [9] 0.978 | [10] 0.79 | [11] 0.996 | [12] 1.01 | [13] 0.98 | [14] 0.969 | [16] 0.803 | [17] 0.989 | [18] 0.947 | [20] 0.993 | [21] 0.993 | [22] 0.989 | [23] 0.893 | [24] 0.996 | [25] 0.917 | [26] 0.984 | [27] 0.966 | [31] 0.889 | [28] 0.976 | [29] 0.986 | [30] 0.844

Cn1cnc2c(NC3CCCC3)ncnc21
inactive: [1] 0.992 | S. cerevisiae deletion strains, locus YAL040C, strain CLN3, active compounds read low 0.993 | S. cerevisiae deletion strains, locus YCL061C, strain MRC1 (second series), active compounds read low 1 | [6] 0.999 | S. cerevisiae deletion strains, locus YDR363W, strain ESC2, active compounds read low 1 | S. cerevisiae deletion strains, locus YER002W, strain NOP16, active compounds read low 1.01 | [22] 1 | [23] 0.989 | S. cerevisiae deletion strains, locus YNL128W, strain TEP1, active compounds read low 1 | [24] 1.02 | S. cerevisiae deletion strains, locus YNL175C, strain NOP13, active compounds read low 1.04 | S. cerevisiae deletion strains, locus YNL197C, strain WHI3, active compounds read low 1 | S. cerevisiae deletion strains, locus YNL224C, strain SQS1, active compounds read low 0.997 | S. cerevisiae deletion strains, locus YOR083W, strain WHI5 (second series), active compounds read low 0.984
